The record followed here is PubChem BioAssay AID1465 (SRMLSC, 2008).

Molecules are shown by their SMILES. Screen size: about 220,000 compounds; about 160 (0.073%) were called active.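 How the source made its calls: active means fold induction of absorbance versus untreated yeast above a set limit, then at least 30% activation at any dose in follow-up; inconclusive means repeats straddling the limit, or above it without dose testing; inactive means fold induction below the set limit.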 The list is a sample of the results. Potency and affinity values are given separately.

In general, fold induction refers to the ratio of treated to control signal.

The test is described as follows: enhancers of respiration in Yfh1-depleted yeast, dose response, Friedreich's ataxia, plus single-dose screen (AID 1465). The note with it: S. cerevisiae Yfh1-off respiration, WST-1 reduction, 72 h; at 50 µM; stronger effect = higher value. On the technique in general: Formazan colour is commonly taken as a measure of viable cells.
In the case of `CCOC(=O)C1=C(Cc2ccc(Cl)cc2)C(=O)c2ccccc2C1=O`, the fold induction is 1.27 (inactive).

Regarding `CCOC(=O)C1=C(Cc2ccc(C)cc2)C(=O)c2ccccc2C1=O`, the fold induction is 1.29 (inactive).

In the case of `CCNS(=O)(=O)c1ccc(NC(=O)Nc2ccccc2OC)cc1`, the fold induction was 1.1 (inactive).

Turning to `Cc1nc2c(C)cccn2c1/C(O)=C1\C(=O)C(=O)N(CCN(C)C)C1c1ccncc1` (stereo not drawn), the fold induction was 1.11 (inactive).

`Oc1ccc(CN2CCCCC2)c2cccnc12`: the fold induction is 0.69 (inactive).

With `Oc1ccc(CN2CCN(Cc3ccccc3)CC2)c2cccnc12`, the fold induction was 1.36 (inactive).

As for `Oc1ccc(CN2CCN(c3ccccc3)CC2)c2cccnc12`, the fold induction was 0.91 (inactive).

Take `COc1ccccc1N1CCN(Cc2cc(Br)c(O)c3ncccc23)CC1`: the fold induction was 0.74 (inactive).

Consider `CCOc1ccc(C(=O)NCC(=O)OCc2c(F)cccc2Cl)cc1`, for which the fold induction was 1.18 (inactive).

For the molecule `CCNC(=S)N(Cc1ccc(OC)cc1)C1CC(=O)N(c2ccc(OCC)cc2)C1=O` (stereo not drawn), the fold induction is 0.92 (inactive).

`NC(=S)Nc1ccccc1Br`: the fold induction was 1 (inactive).

For `Cc1ccc(/C=N/NC(=O)CN2CCN(Cc3ccccc3Cl)CC2)o1`, the fold induction is 0.97 (inactive).

On to `Cc1c(NC=C(C#N)C#N)c(=O)n(-c2ccccc2)n1C`, for which the fold induction is 0.95 (inactive).

Turning to `CCOC(=O)/C(C#N)=N/Nc1c(C)n(C)n(-c2ccccc2)c1=O`, the fold induction is 1 (inactive).

For `Cc1c(NN=C(C#N)C#N)c(=O)n(-c2ccccc2)n1C`, the fold induction is 0.98 (inactive).

`Cc1c(N/C=C/C(=O)c2ccc(Cl)cc2)c(=O)n(-c2ccccc2)n1C`: the fold induction is 1 (inactive).

For the molecule `COC(=O)C(=NNc1c(C)n(C)n(-c2ccccc2)c1=O)C(=O)OC`, the fold induction is 1 (inactive).

For `N#C/C(=N\Nc1ccc(Cl)cc1)C(=O)c1ccccc1`, the fold induction was 0.82 (inactive).

As for `O=C(c1cc2c(s1)CCCC2)N1CCN(S(=O)(=O)c2ccccc2C(F)(F)F)CC1`, the fold induction was 0.91 (inactive).

`CCC(C)/C(C)=N/NC(=O)c1cn(-c2ccccc2)nc1-c1ccccc1` (stereo not drawn): the fold induction was 0.83 (inactive).

Regarding `O=C(O)CC(NC(=O)Cc1ccc([N+](=O)[O-])cc1)c1ccc2c(c1)OCO2` (stereo not drawn), the fold induction is 1 (inactive).

Take `Cc1ccc(-c2cc3nc(-c4ccccc4)cc(N4CCC5(CC4)OCCO5)n3n2)cc1`: the fold induction is 0.98 (inactive).

Regarding `O=C(Nc1ccon1)c1cccc(C(F)(F)F)c1`, the fold induction is 0.98 (inactive).

On to `COc1c(O)cc2c(c1O)C(=O)CC(c1ccccc1)O2` (stereo not drawn), for which the fold induction was 0.86 (inactive).

Turning to `C[C@@H]1Cc2c(O)c(O)cc(O)c2C(=O)O1`, the fold induction is 1.07 (inactive).

For `Cc1cc2cc(C(c3nnnn3Cc3ccco3)N3CCCCC3)c(=O)[nH]c2cc1C` (stereo not drawn), the fold induction was 0.99 (inactive).

Regarding `COc1ccc(OC)c(N2C(=O)CC(Cc3ccc(C)cc3)C2=O)c1` (stereo not drawn), the fold induction was 0.84 (inactive).

Take `N#C/C(C(=O)N1CCCCC1)=C1\Nc2ccccc2S1`: the fold induction was 0.81 (inactive).

`CC(=O)C1=C(c2ccc(Br)cc2)C(=O)c2ccccc2C1=O`: the fold induction is 0.86 (inactive).

Turning to `COC1=C(c2ccccc2)C(=O)c2ccccc2C1=O`, the fold induction was 1.01 (inactive).

`COc1ccc(C/C(O)=C(\C#N)c2nc3ccccc3[nH]2)cc1OC`: the fold induction is 1.12 (inactive).

In the case of `O=C(CC1(O)C(=O)Nc2ccccc21)c1ccc(-n2cnnn2)cc1` (stereo not drawn), the fold induction is 1.11 (inactive).

As to `CC1CCCC(NC(=O)c2ccc3c(=O)n(CC4CCCO4)c(=O)[nH]c3c2)C1C` (stereo not drawn), the fold induction was 1.02 (inactive).

As for `CCC(=O)/C=C1/Sc2ccccc2N1CC`, the fold induction was 0.79 (inactive).

With `CCOC(=O)/C(=C/C=C1\Sc2ccccc2N1CC)C(C)=O`, the fold induction is 0.99 (inactive).

Regarding `COC(=O)c1ccccc1NC(=O)Cn1ccnc1`, the fold induction is 1.02 (inactive).

Turning to `O=[N+]([O-])c1ccc(O)c2ncccc12`, the fold induction was 1.17 (inactive).

Regarding `CC(=O)NC(c1ccco1)c1ccc2cccnc2c1O` (stereo not drawn), the fold induction is 0.91 (inactive).

For the molecule `CC(C)CC(=O)NC(c1cccs1)c1ccc2cccnc2c1O` (stereo not drawn), the fold induction was 0.99 (inactive).

For the molecule `CCCC(=O)NC(c1ccco1)c1c(O)ccc2ccccc12` (stereo not drawn), the fold induction was 0.99 (inactive).

As to `CCC(=O)NC(c1cccs1)c1ccc2cccnc2c1O` (stereo not drawn), the fold induction is 0.88 (inactive).

For `CCCC(=O)NC(c1ccco1)c1cc(Cl)c2cccnc2c1O` (stereo not drawn), the fold induction was 0.7 (inactive).

Consider `O=C1CNC(=O)N1CC(=O)N1CCCc2ccccc21`, for which the fold induction is 1.04 (inactive).

Turning to `COc1ccc(C)cc1S(=O)(=O)Nc1cc(Cl)ccc1Cl`, the fold induction was 0.94 (inactive).

With `OC(COc1ccc2ccccc2c1)CN1CCN(c2ccc(F)cc2)CC1` (stereo not drawn), the fold induction was 0.93 (inactive).

As to `COc1ccc(/C=C2\Sc3ccc(C(=O)NCc4cccnc4)cc3N(C)C2=O)cc1OC`, the fold induction is 1.1 (inactive).

As to `c1csc(-c2nnc(N3CCOCC3)c3ccccc23)c1`, the fold induction is 1.39 (inactive).

With `Cc1c(Nc2ccc(C=O)cc2)c(=O)n(-c2ccccc2)n1C`, the fold induction is 1.09 (inactive).

On to `Clc1ccc(-c2n[nH]c3c2CCC3)cc1Cl`, for which the fold induction was 0.777 (inactive).

Regarding `CCC(=O)NNc1ncnc2c1cnn2C`, the fold induction is 1.06 (inactive).

As for `CCOc1ccc(Oc2ccc(S(=O)(=O)N3CCOCC3)cc2N)cc1`, the fold induction was 1.12 (inactive).

Consider `CCc1nnc(NC(=O)CCC(=O)N2CCN(CCOc3ccc(C)cc3)CC2)s1`, for which the fold induction is 0.907 (inactive).

In the case of `COc1ccc(NC(=S)NNc2ccc([N+](=O)[O-])cc2S(=O)(=O)Nc2ccc(C)cc2C)cc1`, the fold induction is 1.25 (inactive).

As for `Cc1ccc(NC(=S)NNc2ccc([N+](=O)[O-])cc2S(=O)(=O)Nc2ccccc2C(=O)O)cc1C`, the fold induction is 1.09 (inactive).

On to `O=C(O)CCc1nn2c3ccccc3nc2n(CCN2CCCCC2)c1=O`, for which the fold induction is 1.09 (inactive).

On to `COc1cc2c(cc1NC(=O)C(C)OC(=O)/C=C/c1ccc(OC(F)F)cc1)oc1ccccc12` (stereo not drawn), for which the fold induction was 1.12 (inactive).

`Cc1cc(/C=N/NC(=O)c2ccccc2F)c(C)n1-c1ccccc1`: the fold induction is 1.02 (inactive).

Take `COc1ccc(/C=N/NC(=O)c2cc(C)n(-c3ccccc3)c2C)cc1OC`: the fold induction is 0.99 (inactive).

As for `Cc1ccc(CCCOC(=O)C[N+]2(C)CCOCC2)cc1`, the fold induction was 1.14 (inactive).

Take `Cc1c(S(=O)(=O)N2CCN(C(c3ccccc3)c3ccccc3)CC2)c(=O)n(C)c(=O)n1C`: the fold induction was 1.25 (inactive).

Turning to `CN1/C(=C\C=C2/SC(=S)NC2=O)C(C)(C)c2ccccc21`, the fold induction was 1.04 (inactive).

Regarding `CN1/C(=C\C=O)C(C)(C)c2ccccc21`, the fold induction is 1.07 (inactive).

For `CC(C)n1c(SCC(=O)c2ccc3c(c2)OCCO3)nc2c1c(=O)n(C)c(=O)n2C`, the fold induction is 1.06 (inactive).

Consider `O=[N+]([O-])c1cccc(/C=N/Nc2nc(NCc3ccccc3)nc(N3CCOCC3)n2)c1`, for which the fold induction was 1.03 (inactive).

As to `O=[N+]([O-])c1ccc(/C=N/Nc2nc(NCc3ccccc3)nc(N3CCOCC3)n2)cc1`, the fold induction was 1.08 (inactive).

Turning to `CCCCN1C(=O)C2C(c3ccc(OC)cc3O)NC(CC(C)C)(C(=O)O)C2C1=O` (stereo not drawn), the fold induction was 0.99 (inactive).

`COc1ccc(C(NC(=O)c2cccnc2)c2cc(Cl)c3cccnc3c2O)cc1OC` (stereo not drawn): the fold induction is 0.98 (inactive).

Take `CCCC(=O)NC(c1ccc(OC)cc1)c1ccc2cccnc2c1O` (stereo not drawn): the fold induction was 0.96 (inactive).

`CCCC(=O)NC(c1ccc(OC)c(OC)c1)c1cc(Cl)c2cccnc2c1O` (stereo not drawn): the fold induction is 1.13 (inactive).

With `CCCC(=O)NC(c1ccc2c(c1)OCO2)c1cc(Cl)c2cccnc2c1O` (stereo not drawn), the fold induction was 1.12 (inactive).

As to `O=C(CS(=O)(=O)c1c[nH]c2ccccc12)N1CCCCCC1`, the fold induction is 1.02 (inactive).

With `CC(=NC1CC1)c1c(-c2ccccc2)[nH]n(-c2nc3ccccc3s2)c1=O`, the fold induction was 0.93 (inactive).

`CCCc1cc(=O)n(-c2nc3ccccc3s2)[nH]1`: the fold induction was 1 (inactive).

In the case of `Cc1ccc(S(=O)(=O)NCC(=O)OCc2ccccc2)cc1`, the fold induction was 0.97 (inactive).

In the case of `COc1ccc(CN2C(=O)[C@H]3Cc4c([nH]c5ccccc45)C(C)(C)N3C2=O)cc1`, the fold induction was 0.81 (inactive).

Turning to `CCC(=O)NC(/C=C/c1ccccc1)c1cc([N+](=O)[O-])c2cccnc2c1O` (stereo not drawn), the fold induction was 1.36 (inactive).

Take `O=[N+]([O-])c1cc(Cl)c(O)c2ncccc12`: the fold induction is 1.15 (inactive).

Consider `CC(C)C(=O)NC(c1ccccc1)c1cc([N+](=O)[O-])c2cccnc2c1O` (stereo not drawn), for which the fold induction is 0.98 (inactive).

For `O=[N+]([O-])c1cc(Cl)c2cccnc2c1O`, the fold induction is 0.89 (inactive).

Take `O=C(NNC(=O)c1cccnc1)Nc1cccc(Cl)c1Cl`: the fold induction is 0.89 (inactive).

Consider `Cc1cnccc1CN(C)Cc1nc(Cc2ccccc2Cl)no1`, for which the fold induction is 0.85 (inactive).

Consider `CCC1(C(=O)O)NC(c2cccc(OC)c2O)C2C(=O)N(c3ccccc3)C(=O)C21` (stereo not drawn), for which the fold induction is 1.01 (inactive).

Turning to `Cc1cc(C)n2nc(-c3sccc3-n3c(C)ccc3C)cc2n1`, the fold induction is 1.01 (inactive).

Regarding `COc1ccc(CN2C3CCCC2CC(NC(=O)Nc2cccc(C)c2)C3)cc1` (stereo not drawn), the fold induction is 0.96 (inactive).

For `Cc1ccc(C(=O)c2c(C)oc3c2C(=O)C(=O)c2ccccc2-3)cc1`, the fold induction is 1.18 (inactive).

For `Cc1oc2c(c1C(=O)O)C(=O)c1ccccc1C2=O`, the fold induction is 1.01 (inactive).

For `C=CCn1c(C)cc(C(=O)COc2ncnc3sccc23)c1C`, the fold induction is 0.88 (inactive).

Take `COc1ccccc1N(CN1C(=O)c2ccccc2C1=O)C(=O)c1cccc(C)c1`: the fold induction was 0.82 (inactive).

As for `O=C(CCCn1nnc2ccccc2c1=O)N[C@H](C(=O)O)c1ccccc1`, the fold induction is 1.02 (inactive).

On to `O=C(O)c1cccc(NC(=S)N/N=C/c2cccnc2)c1`, for which the fold induction was 0.98 (inactive).

On to `O=C(O)c1cccc(NC(=S)N/N=C/c2cccc(O)c2)c1`, for which the fold induction was 1.03 (inactive).

As for `COc1c(Cl)cc(Cl)cc1C(=O)n1nc(C)cc1C`, the fold induction was 0.88 (inactive).

Take `CCOC(=O)c1ccc(NNC(=O)CC)c([N+](=O)[O-])c1`: the fold induction is 1.03 (inactive).

As to `CNc1nc2c(c(=O)[nH]c(=O)n2C)n1CCOC`, the fold induction is 1.02 (inactive).

Take `O=C1NC(=O)/C(=C\c2ccc(N3CCOCC3)o2)N1`: the fold induction is 0.97 (inactive).

In the case of `O=C1NC(=O)/C(=C/c2ccc(N3CCOCC3)o2)N1`, the fold induction is 1.01 (inactive).

As to `COc1ccccc1C(CC(=O)N1CCCC1)c1ccc2c(c1)OCO2` (stereo not drawn), the fold induction was 0.99 (inactive).

`NNC(=O)CCc1c[nH]c2ccccc12`: the fold induction was 0.93 (inactive).
